# Measurements reported in PubChem BioAssay (NCI).
# About 83,000 compounds went through this panel and 20% of them were active in at least one assay; those are over-represented in the sample as a whole.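 Step 1: grow cells in 96-well plates. Step 2: add test compound at a single concentration. Step 3: incubate 48 h. Step 4: record percent growth.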 Calls of active or inactive are those of the source. Rule for the calls: active = growth percent below 10; inactive = the rest.
# Test system: UO-31 renal
# Experiment: NCI-60 one-dose screen, 48 h (100 = growth as untreated, 0 = no growth, -100 = all killed)
# Details: 10 µM
row,Structure (SMILES),growth
1,Cc1ccc(F)cc1N/C=c1\s/c(=C(\C#N)C(=O)Nc2ccccc2)n(-c2ccccc2)c1=O,45.5% (inactive)
2,COc1ccc([C@H]2C(C(=O)c3ccc(Cl)cc3)C3(N[C@@H]2c2ccccc2)C(=O)Nc2ccc(Cl)cc23)cc1 (stereo partly drawn),-1.98% (active)
3,O=C1Nc2cc(-c3ccc(NC(=O)c4cccc([N+](=O)[O-])c4)cc3)ccc2/C1=C/c1ccc[nH]1,67.2% (inactive)
4,CCCn1c(=O)c2[nH]c(-c3ccc(OCc4nc5ccc(F)cc5[nH]4)cc3)nc2n(CCC)c1=O,-78.7% (active)
5,CCCS(=O)(=O)c1oc(-c2ccc(F)cc2)nc1S(=O)(=O)c1ccc(F)cc1,-100% (active)
6,O=C(CSc1nnc(-c2c[nH]c3ccccc23)n1-c1ccccc1)Nc1ccc(C(=O)/C=C/c2ccc(Br)cc2)cc1,52.9% (inactive)
7,CCOC(=O)C1=C(N)N(c2ccc(Cl)cc2)C2=C(C(=O)CC(C)(C)C2)C1c1ccc(N2CCOCC2)cc1 (stereo not drawn),85.3% (inactive)
8,COc1ccc2[nH]cc(/C=N/Nc3ccc(Br)cn3)c2c1,11% (inactive)
9,O/N=C(\CSc1nnc(-c2c[nH]c3ccccc23)n1-c1ccccc1)c1ccc(Cl)cc1,34.4% (inactive)
10,COc1ccc2[nH]c(O)c(N=NC(=O)COc3ccc(NC(=O)Nc4ccc(Cl)c(Cl)c4)cc3)c2c1,111% (inactive)
11,C=C1CC[C@H](C(=C)C)[C@H]2C=C(C)C(=O)C3=C(C(=O)[C@@](C)(O)C3)[C@H]12,-99.8% (active)
12,O=S(=O)(Nc1ncccn1)c1ccc(-n2c(-c3ccccc3)nc(-c3ccccc3)c2-c2ccccc2)cc1,62.2% (inactive)
13,COc1cccc(/C=C2\N=C(C)N(CCc3ccc(S(N)(=O)=O)cc3)C2=O)c1,90.9% (inactive)
14,CN(C)c1ccc(/C=C/C(=O)c2ccc(NC(=O)CN3C(=O)NC(C)(c4ccccc4)C3=O)cc2)cc1 (stereo not drawn),57.7% (inactive)
15,O=C(O)CCCCCCCCCCN1C(=O)/C(=C/c2cnc(-c3ccccc3)s2)SC1=S,77.5% (inactive)
16,COc1ccc(-c2ccc(/C=N/NC(=O)c3[nH]c4ccc(Br)cc4c3-c3ccccc3)s2)cc1,86.4% (inactive)
17,O=C1N/C(=N\c2nccs2)S/C1=C\c1cccs1,20.8% (inactive)
18,O=C(CNc1nc(-c2ccccc2)cs1)Nc1ccccc1,17.9% (inactive)

row,Structure (SMILES),growth
1,COc1cc2c3c(n(CCCNC(C)C)c(=O)c2cc1OC)-c1nc2c(cc1C3=O)OCO2,-97% (active)
2,Cc1cccc(-c2nc(Nc3ccccc3C(=O)O)c3ccccc3n2)c1,31% (inactive)
3,Oc1ccc(/C=C2\CCCc3cc4ccc(O)cc4[o+]c32)c(O)c1,51.9% (inactive)
4,N#Cc1ccc(-c2nn(-c3ccc(C(=O)O)cc3)cc2CNc2ccc(Cl)cc2)cc1,61.8% (inactive)
5,Cc1ccc(NC(=O)c2ccc(-n3c(=O)[nH]c4ccccc4c3=O)cc2)cc1,-16.8% (active)
6,Nc1nc(Nc2ccc(Cl)cc2)n(Cc2cccc(Br)c2)n1,-7.87% (active)
7,O=C(CN1CCN(c2ncnc3c2cnn3-c2ccccc2)CC1)Nc1nncs1,-97.2% (active)
8,O=c1c2ccccc2nc(COc2ccccc2)n1/N=C/c1ccc(N2CCOCC2)cc1,69.3% (inactive)
9,Cn1c(O)c(N=Nc2nc(-c3cc4ccccc4oc3=O)cs2)c2cc(Br)ccc21,77.9% (inactive)
10,C/C(=N\NC(N)=S)c1ccc(Nc2nc(SC(C)C)nc(-c3ccccc3)c2C#N)cc1,77.5% (inactive)
11,COc1ccc(/C=C/C(=O)c2ccc(N3CCN(C)CC3)cc2)c(C(F)(F)F)c1,44.2% (inactive)
12,Nc1n[nH]c2cccc(C#Cc3cccc(NC(=O)Nc4cc(C(F)(F)F)cc(C(F)(F)F)c4)c3)c12,-52.5% (active)
13,O=C(Nc1ccc(Cl)c([N+](=O)[O-])c1)Nc1ccc(Cl)c([N+](=O)[O-])c1,-2.65% (active)
14,O=C(Nc1nc2ccc([N+](=O)[O-])cc2s1)Nc1cc(Cl)ccc1I,-18.3% (active)
15,O=C1CCC(N2Cc3cc(NC(=O)COc4ccccc4)ccc3C2=O)C(=O)N1 (stereo not drawn),28.5% (inactive)
16,O=C(c1ccc(-n2c(=O)[nH]c3ccccc3c2=O)cc1)N1CCOCC1,82.5% (inactive)
17,CN1CCc2c(sc3ncnc(N/N=C/c4cn(-c5ccccc5)nc4-c4ccc(Cl)cc4)c23)C1,15.4% (inactive)
18,C=CC(=O)Nc1ccc(C(=O)/C=C/c2ccc(N(C)CCF)cc2)c(O)c1,-96.6% (active)

# Test system: TK-10 renal
# Experiment: as above
# Details: 10 µM
row,Structure (SMILES),growth
1,Cc1ccc(F)cc1N/C=c1\s/c(=C(\C#N)C(=O)Nc2ccccc2)n(-c2ccccc2)c1=O,84.4% (inactive)
2,O=C1Nc2cc(-c3ccc(NC(=O)c4cccc([N+](=O)[O-])c4)cc3)ccc2/C1=C/c1ccc[nH]1,108% (inactive)
3,CCCn1c(=O)c2[nH]c(-c3ccc(OCc4nc5ccc(F)cc5[nH]4)cc3)nc2n(CCC)c1=O,-3.59% (active)
4,CCCS(=O)(=O)c1oc(-c2ccc(F)cc2)nc1S(=O)(=O)c1ccc(F)cc1,-97.2% (active)
5,O=C(CSc1nnc(-c2c[nH]c3ccccc23)n1-c1ccccc1)Nc1ccc(C(=O)/C=C/c2ccc(Br)cc2)cc1,97.7% (inactive)
6,CCOC(=O)C1=C(N)N(c2ccc(Cl)cc2)C2=C(C(=O)CC(C)(C)C2)C1c1ccc(N2CCOCC2)cc1 (stereo not drawn),98% (inactive)
7,COc1ccc2[nH]cc(/C=N/Nc3ccc(Br)cn3)c2c1,54% (inactive)
8,O/N=C(\CSc1nnc(-c2c[nH]c3ccccc23)n1-c1ccccc1)c1ccc(Cl)cc1,-23.2% (active)
9,COc1ccc2[nH]c(O)c(N=NC(=O)COc3ccc(NC(=O)Nc4ccc(Cl)c(Cl)c4)cc3)c2c1,15.5% (inactive)
10,C=C1CC[C@H](C(=C)C)[C@H]2C=C(C)C(=O)C3=C(C(=O)[C@@](C)(O)C3)[C@H]12,-97% (active)
11,O=S(=O)(Nc1ncccn1)c1ccc(-n2c(-c3ccccc3)nc(-c3ccccc3)c2-c2ccccc2)cc1,94.6% (inactive)
12,COc1cccc(/C=C2\N=C(C)N(CCc3ccc(S(N)(=O)=O)cc3)C2=O)c1,97.6% (inactive)
13,CN(C)c1ccc(/C=C/C(=O)c2ccc(NC(=O)CN3C(=O)NC(C)(c4ccccc4)C3=O)cc2)cc1 (stereo not drawn),97.3% (inactive)
14,O=C(O)CCCCCCCCCCN1C(=O)/C(=C/c2cnc(-c3ccccc3)s2)SC1=S,150% (inactive)
15,COc1ccc(-c2ccc(/C=N/NC(=O)c3[nH]c4ccc(Br)cc4c3-c3ccccc3)s2)cc1,127% (inactive)
16,O=C1N/C(=N\c2nccs2)S/C1=C\c1cccs1,55.2% (inactive)
17,O=C(CNc1nc(-c2ccccc2)cs1)Nc1ccccc1,-79.4% (active)
18,COc1cc2c3c(n(CCCNC(C)C)c(=O)c2cc1OC)-c1nc2c(cc1C3=O)OCO2,97.2% (inactive)
19,Cc1cccc(-c2nc(Nc3ccccc3C(=O)O)c3ccccc3n2)c1,85.8% (inactive)

row,Structure (SMILES),growth
1,Oc1ccc(/C=C2\CCCc3cc4ccc(O)cc4[o+]c32)c(O)c1,92.3% (inactive)
2,N#Cc1ccc(-c2nn(-c3ccc(C(=O)O)cc3)cc2CNc2ccc(Cl)cc2)cc1,108% (inactive)
3,COc1ccc2nc(Cl)c(-c3cc(-c4ccccc4)nc(=S)[nH]3)cc2c1,129% (inactive)
4,Cc1ccc(NC(=O)c2ccc(-n3c(=O)[nH]c4ccccc4c3=O)cc2)cc1,96.3% (inactive)
5,Nc1nc(Nc2ccc(Cl)cc2)n(Cc2cccc(Br)c2)n1,-3.35% (active)
6,O=C(CN1CCN(c2ncnc3c2cnn3-c2ccccc2)CC1)Nc1nncs1,-56.5% (active)
7,O=c1c2ccccc2nc(COc2ccccc2)n1/N=C/c1ccc(N2CCOCC2)cc1,81.6% (inactive)
8,Cn1c(O)c(N=Nc2nc(-c3cc4ccccc4oc3=O)cs2)c2cc(Br)ccc21,56.8% (inactive)
9,O=c1nc(-c2ccccc2)cc(-c2cc3ccccc3nc2Cl)[nH]1,87.7% (inactive)
10,C/C(=N\NC(N)=S)c1ccc(Nc2nc(SC(C)C)nc(-c3ccccc3)c2C#N)cc1,98.1% (inactive)
11,COc1ccc(/C=C/C(=O)c2ccc(N3CCN(C)CC3)cc2)c(C(F)(F)F)c1,71.7% (inactive)
12,Nc1n[nH]c2cccc(C#Cc3cccc(NC(=O)Nc4cc(C(F)(F)F)cc(C(F)(F)F)c4)c3)c12,-3.32% (active)
13,O=C(Nc1ccc(Cl)c([N+](=O)[O-])c1)Nc1ccc(Cl)c([N+](=O)[O-])c1,48.3% (inactive)
14,O=C(Nc1nc2ccc([N+](=O)[O-])cc2s1)Nc1cc(Cl)ccc1I,-4.54% (active)
15,O=C1CCC(N2Cc3cc(NC(=O)COc4ccccc4)ccc3C2=O)C(=O)N1 (stereo not drawn),66% (inactive)
16,O=C(c1ccc(-n2c(=O)[nH]c3ccccc3c2=O)cc1)N1CCOCC1,97.2% (inactive)
17,CN1CCc2c(sc3ncnc(N/N=C/c4cn(-c5ccccc5)nc4-c4ccc(Cl)cc4)c23)C1,49.9% (inactive)
18,C=CC(=O)Nc1ccc(C(=O)/C=C/c2ccc(N(C)CCF)cc2)c(O)c1,-23.7% (active)
